test system: NEK11; conditions: concentration: 1 μM, replicates: in singlicate; n = 1
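Note: KINOMEscan kinase panel screen.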

Structure (SMILES)	%Inh
CCCCc1nn2ncccc2c1-c1ccnc(Nc2ccc(N3CCN(C)CC3)cc2)n1 [GW684941]	62%
Cc1ccc(S(=O)(=O)Nc2ccc(Nc3nccc(Nc4cccc5[nH]ncc45)n3)cc2)cc1 [GSK581271]	27%
CN(C)Cc1ccc(-c2ccc3c(Nc4ccc(Oc5ccccn5)cc4)ccnc3c2)o1 [GW567148]	8%
Cc1cccc(Nc2nc(N[C@H]3CCNC3)ncc2C(N)=O)c1.Cl [GSK2197149]	0%
Cc1ccc(C(=O)N2CC[C@@H](O)C2)cc1-n1c(C)cc(OCc2ccc(F)cc2F)c(Br)c1=O	0%
O=C(O)C(F)(F)F.O=C(O)C(F)(F)F.O=c1[nH]ccc2nc(N[C@@H]3CCCNC3)nc(Nc3ccc(S(=O)(=O)N4CCOCC4)cc3)c12 [GSK2177277]	0%
Cc1ccc(C)c(NC(=O)NC2CCN(c3ccnc(Nc4ccc(F)cc4)n3)C2)c1 (centres unmarked) [GSK1379720]	15%
Cc1cccc(NC(=O)Nc2ccc(Oc3ncnc4ccn(C)c34)cc2)c1	0%
COc1ccc(-c2coc3ccc(-c4nnc(SCc5ccc(OC)c(C(F)(F)F)c5)o4)cc23)cc1	0%
CC(C)c1nc(-c2cccc(NS(=O)(=O)c3c(F)cccc3F)c2F)c(-c2ccnc(Nc3ccc(N4CCOCC4)nc3)n2)s1 [GSK2008607]	98.6%
O=C(Nc1cccc(-c2nn3ncccc3c2-c2ccnc(Nc3ccccc3)n2)c1)c1c(F)cccc1F [GSK198271]	0%

Source: paper PMC5540273 (PLoS ONE, 2017)
